Measured values published in PubChem BioAssay AID602405 (Broad Institute, 2012).
Among all 360,000 compounds or so, about 350 (0.097%) were called active. The full list was thinned out, with actives kept by preference. A number with no mark means an inactive call. Cut-off read from the data, not from the text of the source: active = inhibition above about 16% (passing the limit was not always enough); inconclusive = no clear call, values can overlap the other calls; inactive = below that.

system: UDP-N-acetylbacillosamine N-acetyltransferase PglD (Campylobacter jejuni); assay: blockers of PglD enzyme activity – biochemical, DTNB colorimetric, single point, primary screen (AID 602405); details: purified PglD enzyme, DTNB colorimetric CoA detection; at 12.5 µM; hits give high values

| SMILES | inhibition |
| --- | --- |
| O=C(O)[C@H]1[C@H](CO)[C@H]2Cn3c(cccc3=O)[C@@H]1N2C(=O)c1ccccc1 | 3.27% |
| COC(=O)[C@H]1[C@H](CO)[C@H]2Cn3c(ccc(-c4ccccc4F)c3=O)[C@@H]1N2C(=O)C1CCC1 | -2.57% |
| C/C=C/c1ccc([C@H]2[C@H](CO)N3CCCCN(C(=O)Cc4ccncc4)C[C@@H]23)cc1 | 4.91% |
| c1ccc2sc(C3CCCNC3)nc2c1 (stereo not given) | 3.32% |
| O=C(Cc1ccncc1)N1CCCCN2[C@@H](CO)[C@H](c3ccc(-c4ccncc4)cc3)[C@@H]2C1 | 18.4% (active) |
| c1ccc2sc(N3CCNCC3)nc2c1 | 53.7% (active) |
| COc1ccc(-c2ccc([C@H]3[C@H](CO)N4CCCCN(C(=O)Cc5ccncc5)C[C@@H]34)cc2)cc1 | 2.61% |
| C[C@H](CO)N1C[C@H](C)[C@H](CN(C)C(=O)Oc2ccc3ccccc3c2)OCc2cnnn2CCCC1=O | -0.0925% |
| CC(=CCOc1ccc2ccc(=O)oc2c1)C1=CC(=O)C(C)(C)O1 | 2.27% |
| COC(=O)[C@H]1[C@H](CO)[C@H]2Cn3c(cccc3=O)[C@H]2N1CC1CC1 | 3.33% |
